Source: PubChem (National Center for Advancing Translational Sciences (NCATS))
In the library only some 8.7% were active in any assay of this set; here they are far more common.
BAZ2B inh = qHTS Assay for Inhibitors of BAZ2B; AlphaScreen BAZ2B-H3K14Ac peptide displacement; Potency, µM (top dose mostly 114 µM), for inactives: at the highest dose activity change, negative = inhibition, most hits filed as inhibitors; 360,000 tested, 4.4% active; AID 504333, 2011; also: % is scaled to controls: 0 for no effect and ±100 for the full control effect; nearly all actives have a fitted effect of over 60% in size
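AlphaScreen displacement of biotin-H3(5-23)K14Ac peptide (50 nM final) from BAZ2B (50 nM final) in PBS pH 7.4, 0.01% Tween-20; complex preformed 30 min RT, then compounds (top 110 uM) 30 min RT, beads 20 min dark.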
JMJD2A Tudor inh = qHTS Assay for Inhibitors of JMJD2A-Tudor Domain; Potency, µM (highest dose often 114 µM), inactives show top-dose activity change, negative = inhibition, most hits filed as inhibitors; Lysine-specific demethylase 4A (Homo sapiens), O75164; AID 504339, 2011; 390,000 tested, 4.4% active; AlphaScreen JMJD2A-Tudor / H3K4me3 peptide binding; also: % is scaled to controls: 0 for no effect and ±100 for the full control effect; nearly all actives have a fitted effect of over 50% in size
Sfp inh = qHTS Assay for Inhibitors of Bacillus subtilis Sfp phosphopantetheinyl transferase (PPTase); 4'-phosphopantetheinyl transferase ffp (Bacillus subtilis), Q9F4F7; Biochemical Sfp PPTase activity, qHTS; Potency, µM, inactives show largest response in the series, negative = inhibition, actives largely listed as inhibitors; 310,000 tested, 3.5% active;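 also: the enzyme is Sfp with the accession as filed and its product quenches rhodamine fluorescence; 0% = enzyme reaction without inhibitor and -100% = no enzyme wells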
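Reaction rates are the 30-min fluorescence difference (ex 525, em 598 nm) in wells containing 15 nM Sfp, 5 uM rhodamine-CoA and 12.5 uM BHQ-2-YbbR at pH 7.6 with 10 mM MgCl2.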
HP1b binding inh = HTS for Inhibitors of HP1-beta Chromodomain Interactions with Methylated Histone Tails | Chromobox protein homolog 1 (Homo sapiens), P83916 | AlphaScreen HP1-beta / biotin-H3K9me3 peptide binding | Potency, µM (series often up to 114 µM), without a hit: top-dose activity change, negative = inhibition, hits mostly inhibitors | 390,000 tested, 0.56% active; also: nearly all actives have a fitted effect of over 70% in size
Target sequence (P83916 whole entry, looked up): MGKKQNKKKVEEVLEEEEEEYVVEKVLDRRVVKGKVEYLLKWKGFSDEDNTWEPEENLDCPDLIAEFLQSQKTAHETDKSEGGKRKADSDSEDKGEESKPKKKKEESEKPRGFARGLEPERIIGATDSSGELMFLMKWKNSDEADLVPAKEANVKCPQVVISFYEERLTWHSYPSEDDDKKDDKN
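Compound inhibition of the preformed complex between 50 nM HP1-beta and 50 nM biotinylated H3K9me3 peptide was read by AlphaScreen. Buffer was PBS pH 7.4 with 0.01% Tween-20. Incubations ran 30 min at room temperature, with 10 ug/mL donor/acceptor beads.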
12-LOX inh = Primary qHTS assay for inhibitors of human arachidonate 12S-lipoxygenase (ALOX12): Round 2; purified 12hLO, xylenol orange hydroperoxide absorbance; Potency, µM (highest dose often 108 µM), inactives show at the highest dose activity change, negative = inhibition, hits mostly inhibitors; 580,000 tested, 1.1% active; AID 1671190, 2021; also: % is scaled to controls: 0 for no effect and ±100 for the full control effect
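Hydroperoxide product was detected by ferrous iron/xylenol orange as the 573 to 405 nm absorbance ratio. Arachidonic acid at 40 uM (final) was turned over for 30 min at room temperature by 150 nM human 12hLO, pH 7.0 Hepes buffer, after 15 min compound preincubation.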
G9a block = qHTS Assay for Inhibitors of Histone Lysine Methyltransferase G9a | G9a H3K9 monomethylation, AlphaScreen, 2 h | Histone-lysine N-methyltransferase EHMT2 (Homo sapiens), Q96KQ7 | AID 504332, 2011 | 350,000 tested, 8.8% active | Potency, µM (doses to about 102 µM), for the others: at the top dose activity, negative = inhibition, hits mostly inhibitors; also: % is scaled to controls: 0 for no effect and ±100 for the full control effect; nearly all actives have a fitted effect of over 75% in size
Target sequence (Q96KQ7 913-1193 limits assumed): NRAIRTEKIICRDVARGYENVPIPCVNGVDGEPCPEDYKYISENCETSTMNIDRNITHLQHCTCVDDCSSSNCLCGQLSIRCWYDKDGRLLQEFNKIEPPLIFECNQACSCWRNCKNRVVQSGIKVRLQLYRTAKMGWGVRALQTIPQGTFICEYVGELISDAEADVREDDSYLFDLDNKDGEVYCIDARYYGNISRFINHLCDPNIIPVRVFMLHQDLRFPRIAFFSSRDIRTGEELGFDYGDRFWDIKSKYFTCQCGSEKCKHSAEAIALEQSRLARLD
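Step 1: enzyme (final 20 nM) with compound, 15 min RT. Step 2: substrate peptide 500 nM and SAM 20 uM, 2 h RT. Step 3: anti-H3K9me1 antibody and AlphaScreen beads, 10 min, then plate read.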
Numbers without * were called inactive; ? = inconclusive; nt = not tested or not shown; [ ] = remark or other dose. Calls follow the shape of the dose curve; as a rule, active = well fitted curve in the direction sought with a large enough effect; inconclusive = small, poorly fitted or top-dose-only effect, or another doubt; inactive = no such curve, though single readings can be large; an effect the other way counts as inactive or inconclusive. Potency is read from the fitted curve at half-maximal effect.

SMILES	BAZ2B inh	JMJD2A Tudor inh	Sfp inh	HP1b binding inh	12-LOX inh	G9a block
O=C(COC(=O)c1ccc([N+](=O)[O-])s1)NCc1ccc(F)cc1	3%	5%	15%	35%	-5%	-14%[59 µM]
COc1ccc(NC(=O)/C(Cl)=C(/Cl)S(=O)Cc2ccccc2)cn1 (stereo unspecified)	10%	-9%	40µM*	49%	?	11µM*
Nc1nc(-c2ccc(-c3ccccc3)cc2)cs1	-32%	-23%	-40%	-8%	0%	45µM*
COc1ccc(CNc2ccc3cn[nH]c3c2)c(OC)c1OC	?	?	1%	-4%	7%	8.9µM*
CC(C)NCC(O)Cn1c2c(c3ccccc31)CCc1c-2cnn1-c1ccccc1 (stereo unspecified)	?	50µM*	?	?	4%	?
CCCNC(=O)N1CCN(S(C)(=O)=O)CC1	-11%	-7%[11.4 µM]	-7%	37%	1%	40µM*
N=C1/C(=C/c2cccs2)C(=O)N=C2SN=C(SCc3ccccc3)N12	?	?	4%	-5%	?	-8%[12.7 µM]
COc1ccc(NC(=O)c2ccc3c(c2)OCCN(CCC(F)(F)F)C3)cn1	nt	nt	nt	nt	14%[176 µM]	nt
O=C(c1nnc(CN2CCOCC2)n1Cc1ccccc1)N1CCC[C@@H]1c1ccc(Br)cc1	nt	nt	nt	nt	14%	nt
COc1ccc(NCC(=O)n2c(C)c(C)c3ccccc32)cc1	-9%	-33%	8%	10%	?	10µM*
CCOc1ccccc1C=NNC(=O)C(=O)NN=Cc1ccccc1OCC	nt	-10%	nt	30%	8%	nt
Cc1cc(C)nc(NS(=O)(=O)c2ccc(NC(=O)c3cc(-c4ccccc4)nc4ccccc34)cc2)n1	-34%	-29%	4%	10%	0%	?
COc1ccc(-n2c(C)c([N+](=O)[O-])c3ccc(O)c(CN4CCCCC4)c32)cc1	?	?	-19%	?	-21%	25µM*
CC(C)C[C@H](N)c1nnc(S(=O)(=O)Cc2cccc(F)c2)o1	?	-14%	18µM*	30%	-8%	?
COc1cccc(CNCC(O)COc2ccc(C(C)=O)cc2OC)c1 (stereo unspecified)	nt	nt	nt	nt	-77%	nt
COCCCN1C(=O)C(=O)/C(=C(/O)c2ccc(S(=O)(=O)N3CCCCC3)cc2)C1c1cccc(OC)c1 (stereo unspecified)	-24%	4%	11%	37%	?	45µM*
CCOC(=O)C1=C(C)NC(=S)NC1c1cc(C)sc1C (stereo unspecified)	-4%	-25%	4%	17%[57 µM]	?	?
Cc1ccc2nc(NC(=O)C3=NN(c4ccccc4)C(=O)CC3)sc2c1	3%	-18%	1%	24%	?	-26%
CCOC(=O)c1ccc(NC2c3ccccc3C(=O)N2c2ccccn2)cc1 (stereo unspecified)	-1%	-18%	-21%	15%	19%	50µM*
CCCCC(CC)C(=O)Nc1ccc2ccccc2c1 (stereo unspecified)	nt	nt	nt	nt	10%	nt
Cc1ccc2sc(NNC(=O)c3cc(-c4cccs4)nc4ccccc34)nc2c1C	5%	nt	-19%	nt	2%[57.4 µM]	32µM*
COc1ccc(Cn2c(C3CCN(C(=O)c4ccc(C)c(F)c4)CC3)n[nH]c2=O)cc1	nt	nt	nt	nt	10%	nt
NC(=O)[C@H](CC1CCCCC1)NC(=O)[C@@H]1CN(S(=O)(=O)c2ccccc2)CCN1S(=O)(=O)c1ccccc1	nt	nt	nt	nt	-20%	nt
Cc1cc(C(=O)c2ccccc2)cc(C)c1O	nt	-3%	nt	25%	-7%	nt
CCCCC(=O)N1CCN(c2ccc(OC)cc2[N+](=O)[O-])CC1	?	-30%	-6%	-15%	-8%	?
SMILES	BAZ2B inh	JMJD2A Tudor inh	Sfp inh	HP1b binding inh	12-LOX inh	G9a block
Cc1c(C)n(CCCN2CCOCC2)c2ncn3nc(COc4ccc(Cl)cc4)nc3c12	nt	nt	nt	nt	1%	nt
Cc1ccc([N+](=O)[O-])cc1S(=O)(=O)N1CCn2cccc2C1c1ccc(F)c(F)c1 (stereo unspecified)	?	?	nt	-12%	?	?
O=C(NNC(=O)c1ccc(-c2ccccc2)cc1)c1ccccc1	3%	-28%	1%	22%	-7%	-12%
CCc1cc(=O)oc2c(C)c(OCc3ccc(OC)cc3)ccc12	nt	nt	nt	nt	27%	nt
Cc1cc(N2CCN(C)CC2)nc2ccc(NC(=S)N3CCN(c4ccc(Cl)cc4)CC3)cc12	-29%	-30%	45µM*	-18%	-3%	40µM*
Cc1ccc(-n2nc(C)cc2NC(=O)CC#N)cc1	-14%	9%	6%	38%	-7%	26%
CCC(C)N1CCC2(CC1)N=c1c(c3c4c5c(C)c(O)c3c(O)c1=NC(=O)C(C)=CC=C[C@H](C)[C@H](O)[C@@H](C)[C@@H](O)[C@@H](C)[C@H](OC(C)=O)[C@H](C)[C@@H](OC)C=CO[C@@](C)(O5)C4=O)N2 (stereo partly specified)	50µM*	?	nt	-24%	-12%	?
Clc1ccc(-c2nnc(-c3cccnc3)o2)cc1	8%	-16%	7%	39%	0%	16%
COC(=O)CNCc1cccc(F)c1	nt	nt	nt	nt	-54%	nt
Cc1cccc(NC(=S)NNC(=S)NC2CCCCC2)c1C	-9%	-26%	?	-14%	-12%	1.3µM*
O=C(Oc1ccccc1O)c1cccc2ccccc12	-17%	nt	0%	nt	-24%	45µM*
CN1CC(=O)N(c2ccccc2)Cc2c1ncnc2N1CCc2ccccc2C1	nt	nt	nt	nt	32µM*	nt
COc1cc(/C=C(\C#N)c2nc3ccccc3[nH]2)ccc1OC(C)C	nt	nt	nt	nt	-20%	nt
N=c1c(S(=O)(=O)c2ccccc2)cc2c(=O)n3ccccc3nc2n1CCCN1CCOCC1	4%	-24%	-26%	5%	?	79µM*
Cc1ccc(S(=O)(=O)/N=C2/C=C(C3C(=O)CC(C)(C)CC3=O)C(=O)c3ccccc32)cc1	?	?	?	-36%	45µM*	8.9µM*
O=C(c1ccc(F)cc1)N1CCC2(CC1)NC(=O)N(c1ccccc1Cl)N2	nt	nt	nt	nt	1.3µM*	nt
CS(=O)(=O)Nc1ccc(C2=NN(C(=O)c3ccco3)C(c3ccco3)C2)cc1 (stereo unspecified)	?	-24%	7%	8%	-18%	nt
Cc1ccc(C(C(=O)NCc2ccco2)N(C(=O)Cn2nnc3ccccc32)c2ccccc2)o1 (stereo unspecified)	-8%	-34%	-13%	-19%	59%	45µM*
O=C(NNC(=O)C1C2C=CC(C2)C1C(=O)O)c1ccccc1O (stereo unspecified)	50µM*	-17%	?	37%	0%	-8%
